# From PubChem BioAssay
# Compounds with a hit are over-represented: about 1.4% of the library has one in this group of screens.
# PTHR1 ag: PTHR1 (human) receptor agonism. Q03431. Potency, µM (doses to about 115 µM), usual class: activators. hit rate 0.075% among 410,000. HEK293 GP2 PTHR1 cells, GloSensor cAMP luminescence, 1 h; note: nearly all actives have a fitted effect of over 55% in size
#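 HEK-293-derived GP2 cells expressing PTHR1 and a GloSensor cAMP reporter, 3,000/well, plated overnight, given luciferin plus IBMX (each 0.5 mM as added) for 1 h at 37 °C, then compound for 1 h at 37 °C. Luminescence was read after 15 min at room temperature.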
# GRP78 ERSR act: ER stress response induction in glioma; AID 602332; U87-MG GRP78 promoter luciferase reporter, 16 h; hit rate 0.02% among 420,000; Potency, µM, most hits filed as activators; note: series mostly up to about 76 µM; nearly all actives have a fitted effect of over 35% in size
#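 ERSR induction read as luciferase luminescence (Bright-Glo, 10 min at room temperature) in stably transfected human U87-MG glioma cells exposed to compounds for 16 h, using GRP78 as sensor.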
# RXFP1 ag: RXFP1 (human) receptor agonism. Q9HBX9. HEK293T-RXFP1 cAMP TR-FRET, 30 min; response scale: percent of porcine relaxin response, buffer zero. Potency, µM (doses to about 57.5 µM), usual class: activators. hit rate 0.3% among 370,000. AID 2676; note: nearly all actives have a fitted effect of over 60% in size
#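 HEK293T cells stably expressing RXFP1 were pretreated with the PDE4 inhibitor Ro 20174, exposed to compounds for 30 min at 37C, lysed, and cAMP was read by TR-FRET. Data normalized to buffer (basal) and 29 nM porcine relaxin (100%).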
# hERG WT inh: KCNH2 (human, wildtype) channel inhibition; activity change, % at 1.84 µM; Q12809; U2OS, BacMam KCNH2, thallium flux FluxOr; stronger effect = lower value; AID 720551; hit rate 0.37% among 340,000;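 active = maximum activity change below -70%; inconclusive = maximum activity change between -70% and -50%; inactive = maximum activity change above -50%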
# Target sequence (Q12809 whole entry, looked up): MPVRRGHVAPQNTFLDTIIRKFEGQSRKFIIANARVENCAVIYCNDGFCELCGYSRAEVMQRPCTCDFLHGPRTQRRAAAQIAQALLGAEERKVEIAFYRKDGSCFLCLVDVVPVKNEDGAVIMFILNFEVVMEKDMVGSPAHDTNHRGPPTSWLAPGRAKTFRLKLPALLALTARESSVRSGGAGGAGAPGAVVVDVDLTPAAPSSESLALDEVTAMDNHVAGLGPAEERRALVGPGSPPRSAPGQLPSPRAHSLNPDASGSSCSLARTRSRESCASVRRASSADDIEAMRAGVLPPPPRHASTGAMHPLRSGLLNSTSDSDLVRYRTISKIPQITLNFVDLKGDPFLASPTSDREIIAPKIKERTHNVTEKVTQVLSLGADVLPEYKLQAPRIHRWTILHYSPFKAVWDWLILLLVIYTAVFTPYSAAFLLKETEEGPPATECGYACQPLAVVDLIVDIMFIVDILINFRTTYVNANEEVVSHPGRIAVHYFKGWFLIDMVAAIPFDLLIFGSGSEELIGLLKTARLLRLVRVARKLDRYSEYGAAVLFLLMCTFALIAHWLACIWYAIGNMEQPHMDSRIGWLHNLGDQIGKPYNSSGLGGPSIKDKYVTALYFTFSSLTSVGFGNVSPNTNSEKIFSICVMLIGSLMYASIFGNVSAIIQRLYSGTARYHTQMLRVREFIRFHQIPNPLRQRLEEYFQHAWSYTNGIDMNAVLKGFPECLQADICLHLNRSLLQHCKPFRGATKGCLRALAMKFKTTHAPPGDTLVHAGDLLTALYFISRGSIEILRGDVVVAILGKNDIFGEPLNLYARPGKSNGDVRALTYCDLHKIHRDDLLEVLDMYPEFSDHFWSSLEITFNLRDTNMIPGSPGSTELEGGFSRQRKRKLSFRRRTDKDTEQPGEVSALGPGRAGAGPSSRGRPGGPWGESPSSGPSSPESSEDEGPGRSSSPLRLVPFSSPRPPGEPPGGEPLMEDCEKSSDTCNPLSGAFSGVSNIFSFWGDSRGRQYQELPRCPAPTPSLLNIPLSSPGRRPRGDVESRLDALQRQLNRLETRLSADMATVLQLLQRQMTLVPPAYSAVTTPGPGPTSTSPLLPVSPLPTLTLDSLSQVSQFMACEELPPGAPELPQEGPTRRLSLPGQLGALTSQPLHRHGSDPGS
#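 U2OS cells transduced with wild-type KCNH2 virus are loaded with FluxOr dye for 45 min, and thallium flux is measured in kinetic reads before and after stimulation buffer. Rate constants are normalized to DMSO controls.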
# KCNH2 3.1 inh: inhibitors of human KCNH2 3.1 potassium channel isoform; hit rate 0.95% among 340,000; activity change, % (tested at about 1.8 µM); U2OS KCNH2 3.1, thallium flux FluxOr; stronger effect = lower value;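 active = maximum activity change below -70%; inconclusive = maximum activity change from -70% to -50%; inactive = maximum activity change above -50%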;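 note: thallium influx rate constant from kinetic fluorescence after stimulation buffer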
#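 Thallium flux via FluxOr fluorescence (Red40 quencher, 45 min loading) in U2OS cells virally expressing the KCNH2 3.1 isoform (1.77 x 10^8 /mL virus, overnight at 37 C). Rate constants from 2-min kinetic reads post-stimulation, normalised to positive and negative controls.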
# RXFP1 antagonist: RXFP1 (human) relaxin receptor antagonism. AID 1259400. Q9HBX9. HEK293-RXFP1, relaxin-stimulated cAMP HTRF, 30 min; stronger effect = lower value. activity change, negative = inhibition, % at 57.5 µM. hit rate 0.59% among 350,000;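 active = activity change of -60% or lower, but not beyond a set lower limit; inconclusive = change between -60% and -40%, or beyond the set limit; inactive = change above -40%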
# Hits are given with their value; n = inactive; u = inconclusive; x = not tested or not shown. Unless noted, calls come from the whole dose curve; as a rule, active = well fitted curve in the direction sought with a large enough effect; inconclusive = small, poorly fitted or top-dose-only effect, or another doubt; inactive = no such curve, though single readings can be large; an effect the other way counts as inactive or inconclusive.
SMILES,PTHR1 ag,GRP78 ERSR act,RXFP1 ag,hERG WT inh,KCNH2 3.1 inh,RXFP1 antagonist
CCOC(=O)N1CCC(N2Cc3cccc(C(=O)Nc4ccc(CC)cc4)c3C2=O)CC1,n,n,n,n,-112,n
Cc1ccc(NC(=O)CCN2CCN(C/C=C/c3ccccc3)CC2)cc1C,n,n,n,n,-95.6,n
CCCOc1ccc(C2C(C(=O)c3ccco3)=C(O)C(=O)N2CCN2CCOCC2)cc1OC (stereo unspecified),x,x,n,x,x,x
COc1ccc(NC(=O)/C(Cl)=C(/Cl)S(=O)(=O)Cc2ccc(C)cc2)cn1,n,n,n,n,n,-71
Cn1c(=O)c2c(ncn2CC(=O)N/N=C/C=C/c2ccccc2[N+](=O)[O-])n(C)c1=O,n,n,n,n,n,n
COc1ccc(CN2CCC(CO)(CCOc3ccccc3)CC2)c(OC)c1C,n,n,n,n,u,n
O=C(CCN1CCN(c2ccc([N+](=O)[O-])cc2)CC1)c1ccc(Cl)cc1,n,n,n,-77.3,-113.2,n
CC1=CC(C)C(C(=O)O)C(C(=O)N2CCN(C)CC2)C1 (stereo unspecified),n,n,n,n,n,n
Cc1cccc(C)c1OCc1cc(C(=O)NC2CCC2)no1,n,n,n,n,-94,n
O=C(N/N=C\c1ccccc1)c1ccccc1-n1cccc1,n,n,n,n,n,n
C/C(=N\N=C\c1ccccc1F)c1nnn(-c2nonc2N)c1C,n,n,n,n,-71,x
Cc1nnc(SCC(=O)Nc2nnc(SCc3cccc(Br)c3)s2)s1,n,n,n,n,n,x
Cc1ccc(NC(=S)NCc2ccc3c(c2)cc(C)n3C)c(C)c1,n,n,n,x,-103.5,n
CCOC(=O)c1ccc(N/C=C2/CCCC(C)C2=O)cc1 (stereo unspecified),n,n,n,n,n,n
COc1ccccc1NC(=O)c1cc2c(=O)oc3ccc(C)cc3c2s1,n,n,n,x,x,n
CC1=CC(C)(C)C(C(=O)O)C(C(=O)O)C1 (stereo unspecified),n,n,n,-108.7,n,n
COC(=O)CNC(c1ccccc1)c1cc(C)ccc1NC(=O)CNC(=O)OCc1ccccc1 (stereo unspecified),n,n,n,n,n,n
CC(C)CN(C(=O)C1=COCCO1)c1c(N)n(Cc2ccccc2)c(=O)[nH]c1=O,n,n,x,n,n,n
Cc1cc(C)nc(SCc2ccc(Cl)cc2)n1,n,n,n,n,n,n
CC1=C(C(=O)N(C)C)CC(CC(=O)NC(c2ccccc2)c2ccccc2)C(=O)N1CCC1=CCCCC1 (stereo unspecified),n,n,x,n,n,n
COC(=O)CC(c1ccc(OC)c(OC)c1)c1ccc(OC)c(OC)c1,n,n,n,-212,n,n
Cc1[nH]c2ccccc2c1SCCNC(=O)c1ccc(Br)o1,n,n,n,n,n,-82
COc1ccc(-n2c(COc3ccc(Cl)cc3)nnc2SCc2ccc(C#N)cc2)cc1,n,n,n,n,-79,n
O=C(COC(=O)c1cc(S(=O)(=O)N2CCCC2)ccc1O)Nc1ccc(S(=O)(=O)N2CCOCC2)cc1,n,n,n,n,n,n
COc1ccc(NC(=O)C(=O)NCCN2CCN(C(=O)c3ccc(C)cc3)CC2)cc1,n,n,n,n,n,n
SMILES,PTHR1 ag,GRP78 ERSR act,RXFP1 ag,hERG WT inh,KCNH2 3.1 inh,RXFP1 antagonist
O=C(c1ccc(CS(=O)(=O)c2ccc(Br)cc2)o1)N1CCN(c2ncccn2)CC1,n,n,n,n,n,x
Clc1ccc(-c2ccc(CNCCSc3nnnn3-c3ccccc3)o2)cc1,n,n,n,x,x,u
N/C(=N\OC(=O)COc1ccc2ccccc2c1Br)c1cccnc1,x,x,16µM,x,x,x
CCN(CC)C(=O)C1=C(C)N(CCC2=CCCCC2)C(=O)C(CC(=O)NC(c2ccccc2)c2ccccc2)C1 (stereo unspecified),n,n,x,-88,n,n
CCCCCC(O)(CCN1CCCCC1)c1ccc(OCC)cc1 (stereo unspecified),n,n,n,-98.9,-113.9,n
Cc1ccc(-c2nc(NCc3ccco3)c3ccccc3n2)cc1,n,n,n,x,n,n
O=C(NCCSc1c[nH]c2ccccc12)c1ccc(Br)o1,n,n,n,n,n,n
O=C(NCCN1CCCCC1)Nc1cccc(Cl)c1Cl,n,n,n,n,n,-77
Cc1ccc(S(=O)(=O)N(C)Cc2ccc(C(=O)N/N=C/c3ccc(OC(F)F)cc3OC(F)F)cc2)cc1,n,n,n,n,-75.5,n
NC(=S)c1cc2ccc(O)cc2oc1=O,n,n,13µM,n,n,x
Cc1ccc(C(=O)OCC(=O)NCC2COc3ccccc3O2)cc1 (stereo unspecified),n,n,n,n,n,n
CCOC(=O)c1sc(NC(=O)CCC(=O)O)nc1C,n,n,n,n,n,-85
CN1c2ccccc2C(O)=C(C(=S)Nc2ccc(F)c(Cl)c2)S1(=O)=O,n,n,n,-255,n,n
c1ccc(CN2CCN(c3nc(NCc4ccco4)c4ccccc4n3)CC2)cc1,n,n,n,n,-108.4,n
CCOc1ccc(CN(C)CC(=O)NCc2ccccc2Cl)cc1,n,n,n,-85,n,n
CCCCCNc1nc(N2CCCC2)c2c(c1C#N)CCN(C)C2,n,n,n,n,n,n
COc1cc(C(=O)Nc2ccc3oc(-c4ccccc4)nc3c2)cc(OC)c1OC,n,n,n,x,x,-60.2
O=C(O)c1ccccc1-c1c2ccc(=O)cc-2oc2cc(O)ccc12,x,n,x,x,x,x
Cc1cccc(N(C(=O)Cn2nnc(-c3ccccc3F)n2)C(C(=O)NC(C)(C)C)c2ccncc2)c1 (stereo unspecified),n,n,n,n,n,n
CCCN1CCC(=O)N([C@H](CSc2ccc(Br)cc2)Cc2ccccc2)CC1,n,n,n,-89,-101,x
Cn1c(/C(C#N)=N/O)nc2ccccc21,n,n,n,n,n,n
NC(=O)CN1CCN(S(=O)(=O)c2ccc(Br)cc2)CC1,n,n,n,n,-192,n
COc1cc(C2C(C(=O)c3cc4ccccc4o3)=C(O)C(=O)N2CCN2CCOCC2)ccc1OCCC(C)C (stereo unspecified),n,n,28.2µM,n,n,n
Cc1ccc(CN2CC(C(=O)Nc3cc(C)ccn3)CC2=O)cc1 (stereo unspecified),n,n,n,n,n,-118
O=C(C=C=Nc1ccccc1)C(=O)N=C=Cc1ccccc1,n,n,n,n,n,-61.5
